We go through 40 molecules from PubChem BioAssay (NCATS).

Values joined by “and” are separate entries in the source; they are usually repeats but may differ in a detail not shown here. Equal values may be shown once. Results filed as inconclusive are left out. Values without a mark were called inactive. Calls come from the whole dose curve; as a rule, active = well fitted curve in the direction sought with a large enough effect; inconclusive = small, poorly fitted or top-dose-only effect, or another doubt; inactive = no such curve, though single readings can be large or run the other way.
% is set by controls: 0 for no effect and ±100 for the full control effect.

This assay is described as follows: qHTS Assay for Identifying Gametocytocidal Compounds (AID 743244).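 Note: actives lower the fluorescent signal which means gametocytes are killed.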 The following applies: P. falciparum 3D7 stage III-V gametocytes, alamarBlue, 72 h; max response: stronger effect = lower value. Put shortly:
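Fluorescence at Ex 525/Em 598 nm, recorded 24 h after alamarBlue addition, reports residual metabolic activity of 3D7 gametocytes (stages III–V) following 72 h compound exposure at 37 °C, 5% CO2.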
Background: qHTS replaces the single test concentration by a dilution series.
Take `CCC(=O)O[C@]1(c2ccccc2)CCN(C)C[C@H]1C`: the max response is -3.07%.
The value for `C[C@]12CC[C@H](OS(=O)(=O)O)CC1=CC[C@@H]1[C@@H]2CC[C@]2(C)C(=O)CC[C@@H]12` was 33.6%.
The value for `CCC(C)(S(=O)(=O)CC)S(=O)(=O)CC` was 7.4%; that for `C[C@]12C[C@H]3S[C@H]3C[C@@H]1CC[C@@H]1[C@@H]2CC[C@]2(C)[C@@H](O)CC[C@@H]12` was 1.49%.
The same measure for `C[C@H]1CC[C@]2(NC1)O[C@H]1C[C@H]3[C@@H]4CC[C@H]5C[C@@H](O)CC[C@]5(C)[C@H]4CC[C@]3(C)[C@H]1[C@@H]2C`: 2.92%; for `OC(c1ccccc1)(c1ccccc1)C1CN2CCC1CC2` (stereo not given): -14.7%; for `C[C@]12CCC(=O)C=C1C=C[C@@H]1[C@@H]2CC[C@@]2(C)[C@H]1CC[C@@]2(O)CCC(=O)O`: 16.5%.
For `CNC(=O)OCC[N+](C)(C)C`, the max response was -1.58%.
The value for `O[C@H]1[C@H]2[C@H](O)CCCN2C[C@H]1O` was -8.84%; that for `C[C@@H](Cc1ccccc1)N(C)C` was -7.23%.
Consider `O=[N+]([O-])c1cc(I)c(O)c(I)c1`, for which the max response was 0.0812%.
The same measure for `CNC(C)C(O)c1ccc(O)cc1` (stereo not given): -4.84% and 8.32%.
The value for `c1ccc2sc(SNC3CCCCC3)nc2c1` was 27.5%.
The same measure for `CCC(=O)O[C@@](Cc1ccccc1)(c1ccccc1)[C@@H](C)CN(C)C`: 5.87%; for `[S]=[Sb](=[S])[S][Sb](=[S])=[S]`: 3.55%.
In the case of `CNc1ccc(C(=O)CC(O)CCC(C)C2OC(=O)CC(O)CC(=O)CC(O)CC(O)CC(O)CC(O)CC3(O)CC(O)C(C(=O)OC)C(CC(O[C@@H]4O[C@H](C)[C@@H](O)[C@H](N)[C@@H]4O)/C=C/C=C/C=C/C=C/C=C/C=C/C=C/C2C)O3)cc1` (stereo not given in full), the max response is 22.8%.
As to `CCC(N)Cc1c[nH]c2ccccc12` (stereo not given), the max response was 2.35% and -8.43%.
The same measure for `O=P(O)(O)C(Cl)(Cl)P(=O)(O)O`: -3.79% and -4.92%; for `c1ccc(C2(N3CCCC3)CCCCC2)cc1`: -1.69%; for `COc1cc2c(cc1OC)[C@@]13CCN4CC5=CCO[C@H]6CC(=O)N2[C@H]1[C@H]6[C@H]5C[C@H]43`: 18.6%.
The same measure for `COC(=O)[C@@H]1[C@H]2CC[C@@H](C[C@H]1OC(=O)c1ccccc1)N2C`: 5.25%; for `CC(=O)O[C@H]1C[C@H](O[C@H]2[C@@H](O)C[C@H](O[C@H]3[C@@H](O)C[C@H](OC4CC[C@@]5(C)[C@H](CC[C@@H]6[C@@H]5CC[C@]5(C)[C@@H](C7=CC(=O)OC7)CC[C@]65O)C4)O[C@@H]3C)O[C@@H]2C)O[C@H](C)[C@H]1O[C@@H]1O[C@H](CO)[C@@H](O)[C@H](O)[C@H]1O` (stereo not given in full): 9.96%; for `CNC(=O)Oc1ccccc1C(=O)Nc1ccccc1`: 8.96%.
The same measure for `CC1(C)S[C@@H]2[C@H](N)C(=O)N2[C@H]1C(=O)O`: -4.29%; for `CC1CCC(C(C)C)C(OC(=O)c2ccccc2N)C1` (stereo not given): 9.28%; for `Cc1cc(C)cc(C(=O)OC2C[C@H]3CC[C@@H](C2)N3C)c1` (stereo not given in full): 23%.
With `CCCCCCCCCC(=O)O[C@H]1CC[C@H]2[C@@H]3CCC4=CC(=O)CC[C@]4(C)[C@H]3CC[C@]12C`, the max response was 4.27%.
The value for `CC(=O)O[C@H]1CC[C@H]2[C@@H]3CCC4=CC(=O)CCC4=C3C=C[C@]12C` was 5.16%.
The same measure for `Clc1ccc(C2(Cn3cncn3)OCCO2)c(Cl)c1`: -2.25%; for `CC(=O)Oc1ccc2c3c1O[C@H]1[C@@H](OC(C)=O)C=C[C@H]4[C@@H](C2)N(C)CC[C@@]341`: 1.05% and 0.272%; for `CCCCCCC(=O)O[C@H]1CC[C@H]2[C@@H]3CC[C@H]4CC(=O)C=C(C)[C@]4(C)[C@H]3CC[C@]12C`: 7.58%.
The same measure for `CCC/C=C/C=C/C(=O)O[C@H]1/C(=C/C(=O)OC)C[C@H]2C[C@H]([C@@H](C)O)OC(=O)C[C@H](O)C[C@@H]3C[C@H](OC(C)=O)C(C)(C)[C@](O)(C[C@@H]4C/C(=C/C(=O)OC)C[C@H](/C=C/C(C)(C)[C@]1(O)O2)O4)O3`: -10.9%; for `O=S(=O)(O)c1cc(O)ccc1O`: 6.77%; for `CCC1(CC)C(=O)NC(=O)N(C)C1=O`: -12.2%.
As to `O=c1ccc2cc(O[C@@H]3O[C@H](CO)[C@@H](O)[C@H](O)[C@H]3O)c(O)cc2o1`, the max response is 0.481%.
`CO[C@H]1[C@@H](O)C[C@H](O[C@H]2[C@@H](O)C[C@H](O[C@H]3[C@@H](O)C[C@H](O[C@H]4CC[C@@]5(C)[C@H](CC[C@@H]6[C@@H]5C[C@@H](O)[C@]5(C)[C@@H](C7=CC(=O)OC7)CC[C@]65O)C4)O[C@@H]3C)O[C@@H]2C)O[C@@H]1C`: the max response was -9.7%.
Take `CNC1(c2ccccc2Cl)CCCCC1=O` (stereo not given): the max response is 16% and -7.76%.
The same measure for `Clc1ccc(Cl)cc1`: -1.73%.
The same measure for `O=C(NC(=O)c1c(F)cccc1F)Nc1ccc(Cl)c(Oc2ncc(C(F)(F)F)cc2Cl)c1`: -9.15%.
The value for `CCN1C[C@]2(COC)[C@H](O)C[C@H](OC)[C@@]34[C@@H]5C[C@@]6(O)[C@H](OC(=O)c7ccccc7)[C@@H]5[C@@](OC(C)=O)([C@@H]([C@H](OC)[C@H]23)[C@@H]14)[C@@H](O)[C@@H]6OC` was -5.96%.
